From PubChem BioAssay AID588342 (National Center for Advancing Translational Sciences (NCATS), 2011) come the findings set out here.

SMILES strings stand for the structures. In all, about 360,000 compounds went through this assay and about 25,000 (6.9%) were called active. A call without a number means that no potency is given here. About 9% were inconclusive and are not listed. Calls follow the shape of the dose curve; as a rule, active = well fitted inhibition curve with a large enough effect; inconclusive = small, poorly fitted or top-dose-only effect; inactive = flat fitted curve, though single readings scatter. For the sample, actives were picked, then their nearest neighbours and some compounds at random.
Potency is read from the fitted curve at half-maximal effect.

Chain of Luciferin 4-monooxygenase (Photinus pyralis) (P08659 whole entry, looked up): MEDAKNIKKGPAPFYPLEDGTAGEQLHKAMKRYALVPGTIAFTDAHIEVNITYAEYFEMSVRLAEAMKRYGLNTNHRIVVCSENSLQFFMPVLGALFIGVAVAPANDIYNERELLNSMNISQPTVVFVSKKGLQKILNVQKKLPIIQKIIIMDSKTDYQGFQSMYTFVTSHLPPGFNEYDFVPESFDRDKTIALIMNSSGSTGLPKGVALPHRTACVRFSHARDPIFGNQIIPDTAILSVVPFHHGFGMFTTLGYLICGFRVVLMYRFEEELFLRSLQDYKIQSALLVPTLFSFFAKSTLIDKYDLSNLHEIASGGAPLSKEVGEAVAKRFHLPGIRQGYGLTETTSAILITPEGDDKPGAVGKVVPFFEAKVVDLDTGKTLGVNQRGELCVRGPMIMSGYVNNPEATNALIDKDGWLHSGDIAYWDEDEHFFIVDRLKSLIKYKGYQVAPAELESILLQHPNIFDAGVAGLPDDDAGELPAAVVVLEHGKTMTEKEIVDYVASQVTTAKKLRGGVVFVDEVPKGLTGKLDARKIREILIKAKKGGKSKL

The experiment addresses Luciferin 4-monooxygenase (Photinus pyralis) (UniProt P08659). As to the kind of experiment: qHTS profiling assay for firefly luciferase inhibitor/activator using purifed enzyme and Km concentrations of substrates (counterscreen for miR-21 project). Also: nearly all actives have a fitted effect of over 55% in size. The note with it: purified FLuc, luminescence inhibition; series mostly up to 57.5 µM. The essentials: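 Purified P. pyralis luciferase, 10 nM final, with Km-level 10 uM D-luciferin and 10 uM ATP in 50 mM Tris acetate pH 7.5, 10 mM Mg acetate, 0.01% Tween-20, 0.05% BSA; 6-point qHTS titration about 60 µM downward; luminescence read.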
(In qHTS, concentration-response curves come from the screen itself.)
With `C=C1CCC(N(O)c2cc(C)on2)C(=C)CCC2C1CC2(C)C` (stereo not drawn), the Potency result was “inactive”. The same measure for `CC(=O)NC12CC3CC(C1)CC(C(=O)N1CCN(S(=O)(=O)c4cccs4)CC1)(C3)C2`: “inactive”; for `O=C(Nc1ccc2c(c1)OCO2)c1sc2cc(Cl)ccc2c1Cl`: “inactive”; for `CCOc1ccc(NC(=O)CN(C)C(=O)c2cccc(S(=O)(=O)N3CCCC3)c2)cc1OCC`: “inactive”.

`Cc1ccc(Cn2c(=O)n(-c3ccc(C)cc3)c(=O)c3c2c2cc(C)ccc2n3C)cc1`: the Potency result was “inactive”.

`O=C(NCCCN1CCOCC1)c1cc(-c2cccc(O)c2)on1`: the Potency entry was “inactive”.

Consider `NC(=O)CSc1nnc(NC(=O)c2ccc3ccccc3c2)s1`, for which the Potency is 2.39 µM (active).

As to `CC(=O)c1nn(-c2ccc(OC(F)(F)F)cc2)nc1Nc1ccccc1`, the Potency is 0.379 µM (active).

`CCN(CCCNC(=O)Cn1ncc2c3ccccc3n(C)c2c1=O)Cc1ccccc1`: the Potency result was “inactive”. For `O=C(/C=C\c1ccc2c(c1)OCO2)NC1(C(=O)Nc2ccc3c(c2)OCCO3)CCCCC1`, the Potency entry is “inactive”. As to `O=C(c1ccc(Cl)c([N+](=O)[O-])c1)N1CCN(c2ccccc2)CC1`, the Potency entry was “inactive”. Take `Cc1nnc2n1N=C(c1ccccc1)CS2`: the Potency result is “inactive”. In the case of `O=C(CCc1ccccc1)Nc1cccc(-c2nnc(-c3ccco3)o2)c1` it was “inactive”; in that of `O=C(NCCc1ccccc1)c1cnc2sc(N3CCCC3)nn2c1=O`, “inactive”. `Cc1cc(C(=O)N/N=C/c2ccc(N3CCOCC3)cc2)c(C)o1`: the Potency is 13.5 µM (active).

In the case of `O=C(NCCS(=O)(=O)N1CCN(c2ccccc2)CC1)c1ccco1`, the Potency entry is “inactive”. In the case of `CN(C)CCn1c2c(c(SCC(=O)NCc3ccccc3)nc1=O)CCC2` it was “inactive”; in that of `Cc1c(C(=O)N2CCCC2)oc2c1-c1nn(CC(=O)NCc3ccc(OC(C)C)cc3)cc1CC2`, “inactive”; in that of `COc1cc(OC)cc(-c2c(-c3cccs3)c3cc(-c4ccc(OC)nc4)ccc3n2C)c1`, “inactive”. As for `CCc1nn(CC(=O)Nc2cc(C)cc(C)c2)c(=O)c2cc3sccc3n12`, the Potency result is “inactive”.

For `Cc1ccc(NC(=O)c2ccccn2)cc1S(=O)(=O)N1CCOCC1`, the Potency entry is “inactive”. As to `Cn1cccc1C(=O)N1CCc2ccccc2C1`, the Potency result was “inactive”. In the case of `CCN(CCCNC(=O)Cn1ncc2c([nH]c3ccccc32)c1=O)c1cccc(C)c1`, the Potency result was “inactive”. As to `Cn1nnc2cc(C(=O)NCCC3=CCCCC3)ccc21`, the Potency was 5.36 µM (active). For `COc1ccc(OC)c(S(=O)(=O)Nc2c(C)nn(C)c2C)c1`, the Potency entry is “inactive”.

In the case of `Cc1cccc(NC(=O)CSc2nc3c([nH]c4ccccc43)c(=O)n2-c2cc(C)cc(C)c2)c1`, the Potency result was “inactive”.

With `CN(C(=O)CN1C(=O)S/C(=C\c2ccccc2F)C1=O)C1CCS(=O)(=O)C1` (stereo not drawn), the Potency entry is “inactive”.

On to `O=C(OCc1ccccc1F)c1ccc2c(c1)OCCO2`, for which the Potency was 6.01 µM (active). Take `CC(C)CNC(=S)NC(=O)c1ccc(Cl)cc1`: the Potency is 12 µM (active).

Take `Cc1cc(NC(=O)COc2ccc([N+](=O)[O-])cc2)no1`: the Potency result is “inactive”. For `Cc1ccc(S(=O)(=O)N(C)C)cc1NC(=O)C1Cc2ccccc2CN1C(=O)c1ccco1` (stereo not drawn), the Potency entry is “inactive”.

With `COc1ccc(/C=C2/C(=O)N(c3ccccc3)N=C2C)c(OC)c1`, the Potency is 15.1 µM (active). With `CC(=O)c1cc(-c2ccccc2)n(CC(=O)NC2CCCCC2)c1C`, the Potency result is “inactive”. In the case of `CCOc1ccc(-c2cc3nc(C4CCN(C(=O)OC(C)(C)C)CC4)c(C(=O)Nc4cccc(CC)c4)cn3n2)cc1` it was “inactive”. `O=C(Cc1nn[nH]n1)NCCC1=CCCCC1`: the Potency entry is “inactive”.

`CCCN(CCC)CCCNC(=O)Cn1ncc2c3ccccc3n(Cc3ccccc3)c2c1=O`: the Potency result was “inactive”. For `CN(C)C(=O)N1CCNCC1`, the Potency result was “inactive”. For the molecule `CCN(CCCNC(=O)CSc1cc(=O)n(C)c2cc(Cl)ccc12)c1cccc(C)c1`, the Potency entry is “inactive”. In the case of `CSc1nc(Nc2ccc(F)cc2)cc(-c2ccccc2)n1` it was “inactive”; in that of `Cc1cc(C(=O)N/N=C/c2cc([N+](=O)[O-])cc(C)c2O)n[nH]1`, “inactive”; in that of `CCOCCOC(=O)C1=C(C)NC(=O)NC1c1ccc2c(c1)OCO2` (stereo not drawn), “inactive”. Take `COC(=O)c1ccccc1NC(=O)Cn1c(=O)n(-c2cccc(C(F)(F)F)c2)c(=O)c2c(C)c(C)sc21`: the Potency entry is “inactive”.

In the case of `COc1ccccc1OCCNC(=O)CCNC(=O)c1ccccc1Cl`, the Potency result was “inactive”. The same measure for `N=C1/C(=C/c2cccn2-c2cccc([N+](=O)[O-])c2)C(=O)N=C2SC=CN12`: “inactive”; for `O=C1N/C(=N\N=C\c2ccco2)SC1Cc1ccc(F)cc1` (stereo not drawn): “inactive”; for `Cc1ccc(C2Nc3cccc4cccc(c34)N2)cc1`: 10.7 µM (active). The same measure for `O=[N+]([O-])c1ccc2oc(-c3cccc(O)c3)nc2c1`: 2.13 µM (active); for `Cc1oc(-c2ccccc2)nc1Cn1c(SCc2cccc(C(F)(F)F)c2)nc2cccnc21`: “inactive”; for `O=C(O)c1cscn1`: “inactive”. For the molecule `CCOC(=O)c1c(C)[nH]c(C(=O)OCC(=O)N2CCCC2=O)c1C`, the Potency was 12 µM (active). As for `COC(=O)C1(C)NC(c2ccc(C)cc2)C2C(=O)N(c3ccc(F)cc3)C(=O)C21` (stereo not drawn), the Potency result is “inactive”. With `O=C(C1CCN(c2nnc(-n3cccc3)s2)CC1)N1CCc2ccccc2C1`, the Potency entry was “inactive”. `CC1CCc2sc(C(=O)NCC(c3ccco3)N3CCCCC3)cc2C1` (stereo not drawn): the Potency result is “inactive”. In the case of `CSCCC(NS(=O)(=O)c1ccc2c(c1)oc(=O)n2C)C(=O)NC1CCCc2ccccc21` (stereo not drawn), the Potency result was “inactive”.

`COc1ccc(C(=O)NCC(c2ccc(N(C)C)cc2)N2CCc3ccccc32)c(OC)c1` (stereo not drawn): the Potency entry was “inactive”.

Turning to `Clc1ccccc1CSc1nncn2c1cc1occc12`, the Potency result is “inactive”.

On to `Cc1nnc(SCc2nc3ccccc3nc2C)s1`, for which the Potency result was “inactive”. In the case of `O=C(CCn1c(=O)c2sccc2n(Cc2ccc(F)cc2)c1=O)NCc1ccc2c(c1)OCO2`, the Potency result is “inactive”.

As to `COc1ccc(NC(=O)c2ccc(C#CC(C)(C)O)cc2)cc1`, the Potency result is “inactive”. Regarding `COc1cc(N=Cc2c(O)[nH]c3ccccc23)cc(OC)c1OC`, the Potency result was “inactive”.

For `CC(C)c1nc2oc3c(N4CCN(C)CC4)ncnc3c2c2c1CCC2`, the Potency result was “inactive”.

Consider `Nc1c(C(=O)c2cccs2)sc2nsc(SCCN3CCCCC3)c12`, for which the Potency was 5.36 µM (active). `CCCCN(CC)CCNC(=O)CCNC(=O)Cn1ccc2ccccc2c1=O`: the Potency entry was “inactive”.

As to `Cc1ccc(S(=O)(=O)N(C)CC(=O)NCC(c2ccc(F)cc2)N2CCOCC2)cc1` (stereo not drawn), the Potency entry is “inactive”.

With `O=C(N/N=C/c1c[nH]c2ccccc12)c1cc2ccccc2o1`, the Potency is 13.5 µM (active). Turning to `CCCN1CN=C(NS(=O)(=O)c2ccc(NC(C)=O)cc2)NC1`, the Potency entry is “inactive”.

In the case of `CN(C(=O)CSc1nnc(NC(=O)Nc2ccccc2)s1)c1ccccc1`, the Potency entry is “inactive”. Take `COC(=O)c1ccc(NC(=O)c2cc(Cl)ccc2OC)cc1`: the Potency result was “inactive”. As for `COc1cc(/C=C2/C(=O)NN(c3ccc(F)cc3)C2=O)cc([N+](=O)[O-])c1O`, the Potency is 26.9 µM (active).

For `NC(=O)Cn1cc(/C=N\NS(=O)(=O)c2ccccc2)c2ccccc21`, the Potency result is “inactive”. Turning to `COc1ccc(Br)cc1C1CC(=O)Nc2c1c(C)nn2-c1nc(C)cc(C)n1` (stereo not drawn), the Potency entry was “inactive”. Turning to `CCOC(=O)c1[nH]c(C)c(C(=O)OCC(=O)N2c3ccccc3CC2C)c1C` (stereo not drawn), the Potency result is “inactive”. Turning to `COc1ccc(/C(O)=C2/C(=O)C(=O)N(c3nc(C)c(C)s3)C2c2ccco2)cc1` (stereo not drawn), the Potency entry was “inactive”. Take `COc1ccc(CCc2nc(-c3cccs3)no2)cc1`: the Potency is 19 µM (active). With `COc1ccccc1-c1nnc(NC(=O)c2cccc(N3C(=O)CCC3=O)c2)o1`, the Potency was 19 µM (active). As for `COc1ccc([C@H]2CC(=O)C=C(c3ccc(C)cc3)C2)cc1`, the Potency entry was “inactive”. With `Cc1cc(NC(=O)CSCc2ccccc2C)no1`, the Potency result is “inactive”. Regarding `COc1cccc2c1cc1c(=O)n(CC(=O)N3CCN(c4ccccc4)CC3)nc(C)n12`, the Potency entry is “inactive”. With `Cc1cc2cc3c(N)[nH]nc3nc2cc1C`, the Potency was 4.78 µM (active). Consider `COc1ccc(-c2nn(-c3ccccc3)cc2/C=C\C(=O)Nc2ccc(C(=O)O)cc2)cc1`, for which the Potency was 15.1 µM (active). Take `N#Cc1ccc(-c2cccs2)nc1SCc1ccc(Br)cc1`: the Potency result is “inactive”.

For the molecule `Cc1ccc(OCC(=O)NCCCNC(=O)c2cccnc2)cc1C`, the Potency result is “inactive”. Turning to `Cc1ccc(C(=O)OCC(=O)NCc2cc(C)c(O)c(C)c2)cc1S(=O)(=O)N1CCCCC1`, the Potency entry is “inactive”. Turning to `Cc1ccc(C)c(CSc2nc(-c3ccco3)nc3c2c(=O)n(C)c(=O)n3C)c1`, the Potency result was “inactive”.

With `O=C(COC(=O)/C=C/c1ccc2c(c1)OCO2)NC1CCS(=O)(=O)C1` (stereo not drawn), the Potency entry was “inactive”. In the case of `CCN(CC)c1nn2c(=O)c(C(=O)NCCc3ccccc3)cnc2s1` it was “inactive”; in that of `O=C(CSc1nnc(SCc2ccc(Cl)cc2)s1)N/N=C/c1ccccc1Cl`, 6.01 µM (active); in that of `COc1cc(/C=N/NC(=O)Nc2ccccc2)ccc1OCCOc1ccccc1C`, “inactive”. For the molecule `Cn1c(SCC(=O)c2ccccc2)ncc(C(=O)Nc2ccc(F)cc2)c1=O`, the Potency entry was “inactive”. In the case of `O=C(Nc1ccc(S(=O)(=O)Nc2nccs2)cc1)c1cccc(S(=O)(=O)N2CCOCC2)c1` it was “inactive”. In the case of `Cc1occc1C(=O)Nc1cccc(Cn2cccn2)c1`, the Potency result is “inactive”. As to `COC(=O)c1ccc(NC(=O)c2cc(S(=O)(=O)N3CCC(C)CC3)cn2C)cc1`, the Potency entry is “inactive”. On to `COc1ccc(NC(=O)CC2COc3ccccc3O2)c(OC)c1` (stereo not drawn), for which the Potency entry was “inactive”. With `Cc1ccc(S(=O)(=O)NCCNC(C)c2ccc(Br)cc2)cc1` (stereo not drawn), the Potency result was “inactive”. In the case of `CCc1cc2c(cc(C(=O)OC)n2Cc2nc(-c3ccc(C)cc3)oc2C)s1` it was “inactive”; in that of `CCN1CCN(c2ncc3c(n2)CC(c2ccccc2O)CC3=O)CC1` (stereo not drawn), “inactive”; in that of `CC1CC(C)CN(C/C=C/c2ccccc2[N+](=O)[O-])C1` (stereo not drawn), “inactive”. The same measure for `O=C(COc1ccccc1)Nc1nonc1NC(=O)COc1ccccc1`: 7.57 µM (active); for `O=C(Nc1ccc2sc3ccccc3c(=O)c2c1)c1ccccc1Cl`: 2.13 µM (active). Consider `CC(C)=C1SC(N2CCN(c3ccc(C)c(Cl)c3)CC2)=NC1=O`, for which the Potency result was “inactive”. Turning to `Cc1ccc(C)c(OCc2cc(C(=O)N3CCN(c4cnccn4)CC3)no2)c1`, the Potency entry is “inactive”. On to `COc1cc(NC(=O)c2cc(C3CC3)nc3c2c(C)nn3-c2ccccc2)cc(OC)c1`, for which the Potency result is “inactive”. For `O=[N+]([O-])c1ccc2c(c1)C(N1CCOCC1)/C(=C/C1(O)CCCCC1)O2` (stereo not drawn), the Potency result was “inactive”.
